Measurements as given in PubChem BioAssay (EPA / NIEHS).
Where “and” joins values, the source holds several entries; their conditions need not be identical. Equal entries are not always repeated. Some compounds were tested as several samples or in several runs, with calls that do not always agree. Calls of active or inactive are those of the source. How the source made its calls: active means hit-call score of the fitted dose curve at least 0.9, where 1 is the maximum; inactive means score below 0.9.

read-out: Urokinase-type plasminogen activator receptor (uPAR), PLAUR (gene 5329); test: BSK_4H_uPAR: BioMAP Diversity Plus: 4H Assay for Urokinase-type plasminogen activator receptor (uPAR) Biomarker Activity (AID 2283030); conditions: primary human endothelial cells (HUVEC); actives raise or lower the signal
Method: BSK_4H is a cell-based, multiplexed-readout assay that uses umbilical vein endothelium, a human vascular primary cell, with measurements taken at 24 hours after chemical dosing in a 96-well plate.BSK_4HAR is an assay component measured in the BSK_4H assay. It measures uPAR antibody related to regulation of gene expression using ELISA technology.Data from the assay component BSK_4HAR was analyzed into 1 assay endpoint. This assay endpoint, BSK_4HAR, was analyzed with bidirectional fitting relative to DMSO as the negative control and baseline of activity. Using a type of binding reporter, gain or loss-of-signal activity can be used to understand changes in the signaling as they relate to the gene PLAUR. Furthermore, this assay endpoint can be referred to as a primary readout, because this assay has produced multiple assay endpoints where this one serves a signaling function. To generalize the intended target to other relatable targets, this assay endpoint is annotated to the cytokine intended target family, where the subfamily is plasmogen activator.
The levels of cell surface (or secreted, indicated by the prefix "s") biomarker endpoints were measured by ELISA. Overt cytotoxicity to cells in confluent adherent cultures (all systems other than the BT system) was assessed by measuring total protein levels using sulforhodamine B (SRB) staining in parallel cultures at the time of biomarker measurements, indicated as SRB endpoints. For proliferation assays for adherent cell types, individual cell types are cultured at sub-confluence and relative cell numbers quantified by SRB staining at time points optimized for each system (48 h: 3C and CASM3C systems; 72 h: BT and HDF3CGF systems; 96 h: SAg system). SRB was performed by staining cells with 0.1% SRB after fixation with 10% TCA and reading wells at 560 nm.Viability and proliferation of PBMC (T cells) was quantified by Alamar Blue reduction for the SAg and BT systems. For PBMC viability (referred to as PBMC Cytotoxicity within the assay endpoint names), cells were plated (75,000/well in a 96-well plate) and then chemical samples added for 1 h before addition of activators, SEB and TSST-1 (20 ng/mL final concentration each). Cells were incubated for 90 h. Then, Alamar Blue (20 uL/well) (Invitrogen, Cat DAL1100) was added for 6 h, and the plates were read with a fluorescence microplate reader at 546/580 nm (excitation/emission). For PBMC proliferation, cells were plated and activated as above but incubated for only 16 h prior to addition of Alamar Blue. Plates were read after 6 h.

| Structure (SMILES) | outcome | AC50 |
| --- | --- | --- |
| O=C(Cl)C(F)(F)C(F)(F)C(F)(F)C(F)(F)C(F)(F)C(F)(F)F | inactive | – |
| O=C(O)C(F)(F)C(F)(F)C(F)(F)OC(F)(C(F)(F)F)C(F)(F)F | inactive | – |
| CC1=CC2C3C=CC(C3)C2C1C (stereo not given) | inactive | – |
| Brc1nc2ccccc2s1 | inactive | – |
| O=C(c1ccccc1)c1ccc(O)cc1O | inactive | – |
| CNS(=O)(=O)C(F)(F)C(F)(F)C(F)(F)C(F)(F)C(F)(F)C(F)(F)C(F)(F)C(F)(F)F | inactive | – |
| OCC(F)(F)C(F)(F)C(F)(F)CO | inactive | – |
| OCCCC(F)(F)C(F)(F)C(F)(F)C(F)(F)C(F)(F)C(F)(F)C(F)(F)C(F)(F)F | – | 31 µM (active) and 43.6 µM (active) |
| CCOC(=O)CC(=O)C(F)(F)C(F)(F)F | inactive | 15.1 µM (active) |
| O=C(O)C(F)(F)OC(F)(F)C(F)(F)OC(F)(F)C(F)(F)OC(F)(F)F | inactive | – |
| FC(F)(F)C(F)(F)C(F)(F)C(F)(F)C(F)(F)C(F)(F)CC[Si](Cl)(Cl)Cl | inactive | – |
| COC(F)(C(F)F)C(F)(F)F (stereo not given) | inactive | – |
| CCN(CC)c1ccc2c(c1)Oc1cc(N(CC)CC)ccc1C21OC(=O)c2ccccc21 | inactive | – |
| O=C(O)CCC(F)(F)C(F)(F)C(F)(F)C(F)(F)C(F)(F)C(F)(F)C(F)(F)F | inactive | – |
| CO[Si](C)(CCC(F)(F)C(F)(F)C(F)(F)C(F)(F)C(F)(F)C(F)(F)F)OC | inactive | – |
| FC(F)(F)C(F)(F)C(F)(F)C(F)(F)C(F)(F)C(F)(F)C(F)(F)CCI | inactive | – |
| Nc1cc([N+](=O)[O-])cc(Cl)c1O | inactive | – |
| CCN(CCO)S(=O)(=O)C(F)(F)C(F)(F)C(F)(F)C(F)(F)C(F)(F)C(F)(F)C(F)(F)C(F)(F)F | inactive | – |
| O=C1C=CC(=O)N1c1ccc(Cc2ccc(N3C(=O)C=CC3=O)cc2)cc1 | – | 9.9 µM (active) |

| Structure (SMILES) | outcome | AC50 |
| --- | --- | --- |
| NS(=O)(=O)C(F)(F)C(F)(F)C(F)(F)C(F)(F)C(F)(F)C(F)(F)F | inactive | – |
| Cc1ccc(O)c(-n2nc3ccccc3n2)c1 | inactive | – |
| C[Si](Cl)(Cl)CCC(F)(F)C(F)(F)C(F)(F)C(F)(F)C(F)(F)C(F)(F)F | inactive | 0.0248 µM (active) |
| O=C(Cl)C(F)(F)C(F)(F)C(F)(F)C(F)(F)C(F)(F)C(F)(F)C(F)(F)F | inactive | – |
| O=S(=O)(O)CCC(F)(F)C(F)(F)C(F)(F)C(F)(F)C(F)(F)C(F)(F)C(F)(F)C(F)(F)F | inactive | – |
| Cc1cc(C)c(O)c(C(C)(C)C)c1 | – | 37.7 µM (active) |
| NCC(F)(F)C(F)(F)C(F)(F)C(F)(F)C(F)(F)C(F)(F)F | inactive | – |
| CN(C(=O)C(F)(F)C(F)(F)C(F)(F)F)[Si](C)(C)C | inactive | – |
| C=CC(=O)OCC(F)(F)C(F)(F)C(F)(F)C(F)(F)C(F)(F)C(F)(F)C(F)(F)C(F)F | inactive | – |
| O=S(=O)(OCC(F)(F)F)C(F)(F)C(F)(F)C(F)(F)C(F)(F)F | inactive | – |
| O=S(=O)(Cl)C(F)(F)C(F)(F)C(F)(F)C(F)(F)C(F)(F)C(F)(F)C(F)(F)C(F)(F)F | inactive | 12.1 µM (active) |
| O=C=Nc1cccc2c(N=C=O)cccc12 | inactive | – |
| CCN(CC)c1ccc(N=Nc2ccccc2)cc1 | inactive | – |
| NC(=O)C(F)(F)C(F)(F)C(F)(F)C(F)(F)C(F)(F)C(F)(F)C(F)(F)F | inactive | – |
| NC(O)(C(F)(F)F)C(F)(F)F | inactive | – |
| O=S(=O)(O)CCC(F)(F)C(F)(F)C(F)(F)C(F)(F)F | inactive | – |
| OC(O)C(F)(F)C(F)(F)F | inactive | – |
| OCC(F)(F)C(F)(F)C(F)(F)C(F)(F)C(F)(F)C(F)(F)CO | inactive | – |
